Experimental data published in ChEMBL document CHEMBL3988442, “University of Dundee, Small-Polar-MMV Screening Library” (2021).
Among all 38,000 compounds or so, about 1,200 (3.2%) showed an effect of 50% or more. The median lay at about -58%. This excerpt belongs to a sample that is enriched for strong results.

The compounds below were run on Plasmodium falciparum (assay: Calibr Malaria Delayed Death Assay SOP). Conditions: concentration 4.99e-06 (unit not given; other assays of the set use mol/L).
Format: functional, organism-based
Parameters: scale not given: in the data most compounds retested in dose-response had high values

Row | Structure (SMILES) | Percent Effect
1 | CN1CCC2(CC1)CN(Cc1ccc(C3CCCCO3)o1)CCCN2C (configuration not stated) | 80.31%
2 | COc1c(CNC2(c3noc(C)n3)CCC2)c(C)nn1C.Cl | -62.55%
3 | Cn1c(N)c2c(=O)n(C)c(-c3ccc(Cl)cc3Cl)cc2c(C#N)c1=O | 5.212%
4 | O=C(CSc1nnc2n1N=CN(c1ccccc1)C2)c1ccccc1 | -130.4%
5 | CC(=O)c1c(O)n(C)c2ccccc12 | -129.1%
6 | CCc1nc(CN(C)CC(=O)OC(C)(C)C)cs1 | -47.19%
7 | Cc1cccc(S(=O)(=O)N2Cc3nccn3CC(CN(C)C)C2)c1 (configuration not stated) | 1.767%
8 | O=C(C1CCOCC1)N1CCC2(CC1)CN(c1ccsc1)C(=O)CO2 | -132.3%
9 | Cc1nn(C)c2nc(NCCCN3CCCC(CO)C3)sc12 (configuration not stated) | -120%
10 | Clc1cccc(C(NCc2ncc[nH]2)c2ccccn2)c1 (configuration not stated) | 86.37%
11 | Cc1nnc2n1CCN(CCCS(=O)(=O)c1ccccc1)C2 | -71.81%
12 | CC1CN(c2ncccc2C(=O)N[C@@H]2CCCc3ccccc32)CCN1 (some centres not stated) | 43.77%
13 | CN(C)CC1COCCN1C(=O)C1(c2cccs2)CCCC1.O=CO (configuration not stated) | 30.77%
14 | c1cc(-c2cnccn2)cc(-c2ccn(CCN3CCCCC3)n2)c1 | 41.47%
15 | O=S(=O)(c1cc(F)ccc1F)N1CCCC1c1ccco1 (configuration not stated) | -139.7%
16 | Cc1cnc2c(S(=O)(=O)NCC3CC3)cccc2c1 | -114.6%
17 | CCN(CC)Cc1ccc(C(=O)NC2CCc3cc(Br)ccc32)o1 (configuration not stated) | 46.2%
18 | CC(C)c1noc(C2CCN(C(=O)c3cccs3)CC2)n1 | -59%
19 | Cc1ccc(-c2cnc3n2CCN(C)C32CCN(CC3CC3)CC2)cc1.O=C(O)C(F)(F)F.O=C(O)C(F)(F)F.O=C(O)C(F)(F)F | 38.95%
20 | COc1cccc(OCCNS(=O)(=O)Cc2ccccc2)c1 | -90.07%
21 | Cc1cc(SCC(N)=O)nc(-c2ccc(F)cc2)n1 | 0.2782%
22 | O=C(NCCCn1ccnc1)c1cccnc1OCC(F)(F)F | -158.9%
23 | COc1ccc(CCN(C)C(=O)CN2C(=O)OC[C@@H]2C(C)C)cc1OC | -25.4%

Row | Structure (SMILES) | Percent Effect
24 | CN(C)c1nc(N)nc(CN2CCCC2c2cccs2)n1 (configuration not stated) | 52.44%
25 | CC(=O)c1cccc(S(=O)(=O)NCCNC(=O)c2snnc2C)c1 | -10.04%
26 | O=C(N[C@@H]1CN(Cc2cccc(F)c2)C[C@H]1O)c1cscn1 | -187.1%
27 | Cc1cscc1-c1nc(C2CCOC2)no1 (configuration not stated) | -27.07%
28 | COc1cccc(CSc2nnc(C)n2CC(N)=O)c1 | -57.97%
29 | CN1CCN(C(=O)C2CN(Cc3cc4ccccc4o3)CCN2)CC1 (configuration not stated) | -105.5%
30 | CCC(=O)N1CCC[C@]2(C(=O)N(C)C)CN(c3ccccn3)C[C@@H]2C1.O=C(O)C(F)(F)F | -7.405%
31 | CCOCC1CN(C(=O)Cc2ccccn2)Cc2cnn(CC)c21 (configuration not stated) | -151.3%
32 | CN(C)CC1(O)CCN(S(=O)(=O)c2cccc(F)c2)C1 (configuration not stated) | 65.12%
33 | Cc1cc(C(F)(F)F)nc(CCNC(C)Cn2nc(C)cc2C)n1 (configuration not stated) | 25.86%
34 | Cc1nc2n(n1)CC(NCc1c(Cl)ccc3cccnc13)CC2 (configuration not stated) | -131.5%
35 | O=C(NCC1CC1)c1cc2c(s1)CCN2c1ncccn1 | -131.9%
36 | COc1ccc(C2CCN(Cc3cscn3)CC2)cc1 | -93.29%
37 | Cc1cc(NCCc2nc(C)cs2)nc(-c2cccnc2)n1 | -152.4%
38 | N#Cc1ccc(N2CCC3(CCC(=O)N3Cc3ccncc3)CC2)nc1.O=C(O)C(F)(F)F.O=C(O)C(F)(F)F | -114.1%
39 | CC(C)[C@@H]1CN(CCOc2ccccc2)C[C@H]1NS(=O)(=O)N(C)C | 40.07%
40 | c1cc(-c2n[nH]cc2-c2ccnc(N3CCCCCC3)n2)ccn1 | 76.99%
41 | CC(NCCCN1CCCC1=O)c1cc(Br)ccc1O (configuration not stated) | 50.26%
42 | CCOc1ccc(C(C)Nc2ncnc3c2CCNC3)cc1OCC (configuration not stated) | 46.78%
43 | COc1ccc2c(c1)[C@@H](CCNC(C)=O)CC(C)(C)O2 | -172.5%
44 | Cc1nc2c(c(N(C)CC3Cc4ccccc4CN3C)n1)CCNCC2 (configuration not stated) | 41.97%
45 | CCc1nc(NCC2CCCN(C(=O)C3CC3)C2)c2cnn(C)c2n1 (configuration not stated) | -178%
46 | COCCN(CCOC)Cc1c(C)nc2ccccc2c1O | -60.42%

Row | Structure (SMILES) | Percent Effect
47 | Cc1cccc(CS(=O)(=O)NCc2nn(C)c3c2COCC3)c1 | -48%
48 | CN(Cc1ncc(-c2ccccc2)o1)CC1CCCN1c1cccnn1 (configuration not stated) | -41.68%
49 | Cn1cc(N2CCC3(CCCN(Cc4ccoc4)C3)C2=O)cn1 (configuration not stated) | -100.7%
50 | Cc1cc(CNC(=O)NCc2cccs2)no1 | -38.54%
51 | COc1ccc(OC)c(CN2CCN(Cc3cscn3)CC2)c1 | -31.14%
52 | Cc1csc(N2CCN(C(=O)CCn3cccn3)CC2)n1 | -135.1%
53 | CCc1ccc(C(=O)N2CCN(CC(O)CC)CC2)o1 (configuration not stated) | -8.781%
54 | CNC(=O)Cn1c(CO)cnc1SCc1ccccc1Cl | -84%
55 | O=C(c1cnn2c1OCCC2)N1CCN(C(=O)C2CCCO2)CC1 (configuration not stated) | -54.26%
56 | COc1ccc(-c2cn3c(n2)CO[C@@H](CNCc2nccn2C)C3)cc1 | 20.49%
57 | COc1cc(CNC(C)c2cccc(Cl)c2)cc(OC)c1OC (configuration not stated) | 62.46%
58 | CCOC(=O)[C@H]1[C@@H](O)C(=O)N(C)C12CCN(C(=O)C(CC)CC)CC2 | -15.32%
59 | Cc1nn(C)c2c(N3CCC(C)CC3)nc(C3CC3)nc12 | -7.534%
60 | CC(C)c1nn(C)c(N(C)C)c1CNCc1cccc2c1OCO2 | 16.39%
61 | Cc1ccc(OC2(C(=O)N(C)Cc3ccoc3)CCNCC2)cc1 | 63.87%
62 | CNC(=O)CN1CCC(NC2CSCCc3ccccc32)CC1 (configuration not stated) | -108%
63 | Cc1ccc(C(=O)N2CC[C@]3(C[C@@H](OCc4ccccn4)CO3)C2)nc1.O=C(O)C(F)(F)F.O=C(O)C(F)(F)F | -9.931%
64 | Brc1ccc(C2(NCc3noc(C4CC4)n3)CCC2)cc1 | 8.334%
65 | O=C(Cn1cnnn1)NC(c1ccccc1)c1ccc2c(c1)CCCO2 (configuration not stated) | -75.22%
66 | CNS(=O)(=O)c1cccc(C(C)NCc2ccccc2)c1 (configuration not stated) | 57.8%
67 | Cc1cc(N2Cc3cnn(CCO)c3C2)nc(-c2ccccc2O)n1 | -189%
